The values that follow come from PMC6925144, “A prospective compound screening contest identified broader inhibitors for Sirtuin 1” (Scientific Reports, 2019).

Each structure is given as a SMILES string.

Chain of NAD-dependent deacetylase Sirtuin 1 (Q96EB6 2-747 limits assumed): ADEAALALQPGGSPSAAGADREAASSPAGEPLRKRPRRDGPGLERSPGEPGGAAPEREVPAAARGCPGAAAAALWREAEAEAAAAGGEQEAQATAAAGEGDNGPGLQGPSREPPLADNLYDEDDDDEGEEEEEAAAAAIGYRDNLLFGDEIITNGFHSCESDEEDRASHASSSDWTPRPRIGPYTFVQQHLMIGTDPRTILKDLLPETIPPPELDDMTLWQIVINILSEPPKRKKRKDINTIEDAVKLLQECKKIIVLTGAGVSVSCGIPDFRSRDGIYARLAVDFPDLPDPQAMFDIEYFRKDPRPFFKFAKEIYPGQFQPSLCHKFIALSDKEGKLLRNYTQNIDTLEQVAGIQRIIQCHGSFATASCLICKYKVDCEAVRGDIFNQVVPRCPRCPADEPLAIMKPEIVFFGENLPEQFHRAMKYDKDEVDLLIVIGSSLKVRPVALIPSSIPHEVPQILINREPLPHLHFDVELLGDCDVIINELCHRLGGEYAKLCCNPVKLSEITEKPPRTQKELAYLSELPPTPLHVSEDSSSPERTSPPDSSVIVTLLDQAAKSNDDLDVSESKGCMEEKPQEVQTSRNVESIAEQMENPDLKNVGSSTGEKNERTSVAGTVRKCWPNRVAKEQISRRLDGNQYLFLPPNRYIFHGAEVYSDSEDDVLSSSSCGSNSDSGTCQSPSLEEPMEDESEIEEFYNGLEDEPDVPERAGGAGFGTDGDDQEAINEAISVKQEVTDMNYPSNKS

The target in the assay is NAD-dependent deacetylase Sirtuin 1 (human, UniProt Q96EB6). Briefly: primary screen, percent inhibition; higher = more effect of the substance. Set-up: mean of n = 4. The settings on record: 10 µM. The method, then:
Note that the inhibitory assay was conducted with NAD+.
For `NC(=O)c1cccc(NC(=O)c2cc3c(s2)-c2ccccc2CC3)c1`, the “TSA(without NAD+) / Inhibitory assay (Promega kit) / Mean (%)” value (from here on “TSA(without NAD+) / Inhibitory assay … (%)”) is recorded as 4.33%.
As to `O=C(COc1ccccc1C(=O)Nc1ccc(S(=O)(=O)Nc2nccs2)cc1)Nc1cccc(C(F)(F)F)c1`, the “TSA(without NAD+) / Inhibitory assay … (%)” value turned out to be 10.1%.
Same read-out and setting: in the case of `O=C(CSc1nnnn1-c1ccc(O)cc1)N1N=C(c2ccc3ccccc3c2)CC1c1ccccc1` (centres unmarked) it was 28.5%.
Regarding `NCc1nc2c(cnn2-c2ccccc2)c(=O)[nH]1`, the “TSA(without NAD+) / Inhibitory assay … (%)” value is recorded as 62.5%.
Take `COc1ccc(NC(=O)CSc2nnc(Nc3ccc(SC(F)F)cc3)s2)cc1OC`: the “TSA(without NAD+) / Inhibitory assay … (%)” value was determined as 16.2%.
Regarding `COc1ccc2cc(/C=C/C(=O)Nc3ccc(C(N)=O)cc3)ccc2c1`, the “TSA(with NAD+) / Inhibitory assay (Promega kit) / Mean (%)” value stood at 19.8%.
Still for that read-out and setting: then `NC(=O)C1CCN(c2nc(-c3cccnc3)nc3sc4c(c23)CCCC4)CC1`, with 39.7%.
For `Cc1cc(F)ccc1N1CCCC(Nc2ccc3nnnn3n2)C1` (centres unmarked), the “TSA(without NAD+) / Inhibitory assay … (%)” value came to 6.7%.
